In the supplement of paper PMC8975748:
Counter-ions that a name gives are not always drawn.

Test system: Saccharomyces cerevisiae BY4741 SeMeCo community
Test: z-score of subpopulation abundance vs DMSO median, subpopulation auxotrophic for HLM; higher = larger share of this subpopulation than in DMSO controls
Conditions: 10 µM; 24 h; SM minimal medium; subpopulation (auxotrophy): HLM
Description: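 Fluorescent four-plasmid SeMeCo (self-establishing metabolically cooperating S. cerevisiae BY4741 community; plasmids pH-mRuby2, pL-mWasabi, pU-eCFP, pM-TagRFP657) was grown 24 h in minimal SM medium with each Selleck FDA-approved drug at 10 µM in 384-well plates. Cells were fixed and imaged by high-content confocal microscopy. For each auxotrophic subpopulation (and the prototroph), a z-score gives the deviation from the DMSO vehicle-control population median.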

SMILES	z-score of subpopulation abundance
C[C@@H](O)[C@H]1C(=O)N2C(C(=O)O)=C([C@H]3CCCO3)S[C@H]12 [Faropenem Sodium]	-0.7
C#C[C@]1(O)CC[C@H]2[C@@H]3CCC4=CCCC[C@@H]4[C@H]3C(=C)C[C@@]21CC [Desogestrel]	-0.87
COCCCOc1ccnc(C[S+]([O-])c2nc3ccccc3[nH]2)c1C (stereo not given) [Rebeprazole sodium]	-0.22
CC/C=C(\C(=O)N[C@@H]1C(=O)N2C(C(=O)OCOC(=O)C(C)(C)C)=C(COC(N)=O)CS[C@H]12)c1csc(N)n1 [Cefcapene Pivoxil Hydrochloride]	0.64
CNCc1cc(-c2ccccc2F)n(S(=O)(=O)c2cccnc2)c1 [Vonoprazan Fumarate (TAK-438)]	-0.4
Cc1cccc(C)c1NC(=O)C1CCCCN1C (stereo not given) [Mepivacaine]	-0.7
C[C@H]1c2cccc(O)c2C(O)=C2C(=O)[C@]3(O)C(O)=C(C(N)=O)C(=O)[C@@H](N(C)C)[C@@H]3[C@@H](O)[C@@H]21 [Doxycycline monohydrate]	0.18
CN(C)CCC=C1c2ccccc2CCc2ccccc21 [Amitriptyline HCl]	-1.26
CCN(CC)CCOC(=O)c1ccc(N)cc1Cl [Chloroprocaine HCl]	-0.23
CO/N=C(\C(=O)N[C@@H]1C(=O)N2C(C(=O)O)=C(CSC(=O)c3ccco3)CS[C@H]12)c1csc(N)n1 [Ceftiofur]	0.23
COC(=O)C1=C(C)NC(C)=C(C(=O)OC)C1c1ccccc1[N+](=O)[O-] [Nifedipine]	0.5
CC[C@H]1OC(=O)[C@H](C)[C@@H](O[C@H]2C[C@@](C)(OC)[C@@H](O)[C@H](C)O2)[C@H](C)[C@@H](O[C@@H]2O[C@H](C)C[C@H](N(C)C)[C@H]2O)[C@](C)(O)C[C@@H](C)CN(C)[C@H](C)[C@@H](O)[C@]1(C)O [Azithromycin]	0.46
CC[N+](C)(C)c1cccc(O)c1 [Edrophonium chloride]	-0.47
C[n+]1ccccc1C=NO [Pralidoxime Iodide]	0.32
CCOC(=O)C1=C[C@@H](OC(CC)CC)[C@H](NC(C)=O)[C@@H](N)C1 [Oseltamivir Phosphate]	0.29
Cc1c(C)c2c(c(C)c1O)CCC(C)(CCCC(C)CCCC(C)CCCC(C)C)O2 (stereo not given) [Vitamin E]	-1.72
CC(=O)OCC(CCn1cnc2cnc(N)nc21)COC(C)=O [Famciclovir]	1.57
C[C@H](NCc1ccc(OCc2cccc(F)c2)cc1)C(N)=O [Safinamide]	1.35
CC1=C(C(=O)OCCN(Cc2ccccc2)c2ccccc2)C(c2cccc([N+](=O)[O-])c2)C(P2(=O)OCC(C)(C)CO2)=C(C)N1 (stereo not given) [Efonidipine]	1.02
CN[C@H]1C(=O)N[C@@H]2Cc3ccc(cc3)Oc3cc4cc(c3O[C@@H]3O[C@H](C(=O)O)[C@@H](O)[C@H](O)[C@H]3NC(=O)CCCCCCCCC(C)C)Oc3ccc(cc3Cl)[C@@H](O)[C@@H]3NC(=O)[C@H](NC(=O)[C@@H]4NC(=O)[C@@H](NC2=O)c2cc(cc(O)c2Cl)Oc2cc1ccc2O)c1ccc(O)c(c1)-c1c(O[C@H]2O[C@H](CO)[C@@H](O)[C@H](O)[C@@H]2O)cc(O)cc1[C@@H](C(=O)NCCCN(C)C)NC3=O [Dalbavancin]	1.32

SMILES	z-score of subpopulation abundance
N[C@H]1CONC1=O [L-Cycloserine]	5.24
CCCc1nn(C)c2c(=O)[nH]c(-c3cc(S(=O)(=O)N4CCN(C)CC4)ccc3OCC)nc12 [Sildenafil Mesylate]	-0.78
CCC(=O)NS(=O)(=O)c1ccc(-c2c(-c3ccccc3)noc2C)cc1 [Parecoxib Sodium]	0.26
O=C1c2cccc3c2[C@H](CCC3)CN1[C@@H]1CN2CCC1CC2 [Palonosetron HCl]	-0.58
COc1ccc(CNc2nc(N3CCC[C@H]3CO)ncc2C(=O)NCc2ncccn2)cc1Cl [Avanafil]	-0.87
C#CCN[C@@H]1CCc2ccccc21 [Rasagiline Mesylate]	-0.04
OCc1ccccc1O[C@@H]1O[C@H](CO)[C@@H](O)[C@H](O)[C@H]1O [Salicin]	-0.5
CO[C@@H]1[C@H](OC(=O)/C=C/C=C/C=C/C=C/C(=O)O)CC[C@]2(CO2)[C@H]1[C@@]1(C)O[C@@H]1CC=C(C)C [Fumagillin]	1.1
CCC(C)n1ncn(-c2ccc(N3CCN(c4ccc(OCC5COC(Cn6cncn6)(c6ccc(Cl)cc6Cl)O5)cc4)CC3)cc2)c1=O (stereo not given) [Itraconazole]	12.5
COCCCN1CCC(NC(=O)c2cc(Cl)c(N)c3c2OCC3)CC1 [Prucalopride Succinate]	1.1
NC(=O)Cc1cccc(C(=O)c2ccccc2)c1N [Nepafenac]	-0.23
O=C1Nc2ccccc2C1=O [Isatin]	-1.17
O=C1c2c(O)ccc(O)c2C(=O)c2c(NCCNCCO)ccc(NCCNCCO)c21 [Mitoxantrone 2HCl]	-2.5
CCCN(CCc1cccs1)[C@H]1CCc2c(O)cccc2C1 [Rotigotine]	-0.19
CN1CCOC(c2ccccc2)c2ccccc2C1 (stereo not given) [Nefopam HCl]	-0.41
COc1cccc2c1C(=O)c1c(O)c3c(c(O)c1C2=O)C[C@@](O)(C(=O)CO)C[C@@H]3O[C@H]1C[C@H](N)[C@@H](O)[C@H](C)O1 [Epirubicin HCl]	0.2
COCCCN1CCC(NC(=O)c2cc(Cl)c(N)c3c2OCC3)CC1 [Prucalopride]	0.6
COCCCOc1ccnc(C[S+]([O-])c2nc3ccccc3[nH]2)c1C (stereo not given) [Rabeprazole]	0.32
CC(C)c1nc(N(C)S(C)(=O)=O)nc(-c2ccc(F)cc2)c1/C=C/[C@@H](O)C[C@@H](O)CC(=O)O [Rosuvastatin Calcium]	3.96
Nc1nc(/C(=C/CC(=O)O)C(=O)N[C@@H]2C(=O)N3C(C(=O)O)=CCS[C@H]23)cs1 [Ceftibuten dihydrate]	0.65
